Laboratory results from ChEMBL document CHEMBL4513216, “Probing the Open Global Health Chemical Diversity Library for Multistage-Active Starting Points for Next-Generation Antimalarials” (ACS Infect Dis, 2020).
Screen size: about 69,000 compounds; about 8,600 (12%) showed an effect of 50% or more. This excerpt belongs to a sample that is enriched for strong results.

The compounds below were run on Plasmodium berghei (assay: Screen against P. berghei liver stage (PbLuc), transformed with Luciferase, at 10uM). Settings: tested at 10 uM.
Assay type: functional, HepG2

SMILES	INHIBITION [%]
Cc1ccc(C(=O)N2CCN(Cc3cccs3)CC2)n1C	19.4
Cc1nnc(SCCCNC(=O)Cc2ccc3c(c2)OCO3)s1	40.9
O=C(O)c1ccc(CC2CCN(Cc3ccc(-c4cc[nH]n4)o3)C2)cc1 (centres undefined)	67.8
Cc1ccc(C(=O)N2CCC3(CC2)CN(c2ccccn2)CCO3)cc1	49.7
Cc1c(CNC2CCN(c3ccccc3OC(F)F)C2)cnn1C (centres undefined)	5.64
CN(C)C(CNC(=O)OCC(F)(F)F)c1ccsc1 (centres undefined)	44.3
Cc1c[nH]nc1C1CCN(C(=O)C2CCC2)CC1	-14.2
CN(C)C(=O)N1CC2(CCN(S(=O)(=O)C3CC3)CC2)c2ccccc21	38.2
O=C(N1CCCC1)N1Cc2nccn2CC(Cn2ncccc2=O)C1 (centres undefined)	32.2
c1cc(-c2c[nH]nc2C2CCCCC2)nc(N2CCCCCC2)n1	90.1
CCc1nnc2n1CCN(Cc1nc3c(F)cccc3[nH]1)C2	58.1
COc1c(CNC2CCCc3ccccc32)c(C)nn1C (centres undefined)	37.9
CCC(=O)NCC(=O)Nc1c(C)cnn1Cc1cc(F)ccc1F	44.2
N[C@@H]1c2ccccc2C2(CCN(c3ncccc3C(F)(F)F)CC2)[C@H]1O	86.6
c1cnc(Nc2ccc(C3CCCCN3Cc3ccncc3)cn2)nc1 (centres undefined)	23.3
CS(=O)(=O)c1cccc(C(=O)NCC2(c3ccccc3)CC2)c1	86.8
CN(C)C(=O)CN1CCC2(CCCN(Cc3cccnc3)C2)C1=O (centres undefined)	72.9
CC(NC(=O)NCCCn1cncn1)c1ccc(F)cc1 (centres undefined)	-1.7
CN(C)C(=O)N1CCC2(CC1)C(c1cnn(C)c1)CC(=O)N2C (centres undefined)	39.2
CSc1nccc(N2CCC(NCc3nc(C)cc(C)n3)CC2)n1	8.7
CCn1cc2[nH]c(OC)c(CNC(=O)C3CCCN(C)C3)cc-2c1=O (centres undefined)	34.4
Cc1cc(C(=O)Nc2ccc3c(c2)N(C)CCN(C)C3)on1	44.2
CN(C)c1ncc2c(O)nc(C3CCCNC3)cc2n1 (centres undefined)	24.8

SMILES	INHIBITION [%]
CN1CCC(Nc2cc(Cl)ccc2OCC(F)(F)F)C1=O (centres undefined)	4.34
CN1CCO[C@@H]2CN(C(=O)NCc3cccc(F)c3)CC[C@@H]2C1	17.7
O=C(CN(C1=NCCCC1)c1ccccc1)c1ccccc1	-13.4
CCC(=O)Nc1nnc(CCOc2ccc(OC)cc2)s1	40
COc1nc2cc(C)ccc2cc1CN(C)Cc1cc(C)[nH]n1	36.1
CSCC(C)(O)CNC(=O)c1cc(Cl)ccc1Cl (centres undefined)	-21.3
CCN1CCC(NC(=O)CN2CCCCC2Cn2cncn2)CC1 (centres undefined)	-36.1
CN1CCN(C(=O)c2ccccc2)CC(Cc2cc(N(C)C)ncn2)C1 (centres undefined)	21.1
Cc1cc(CNc2cc(Cl)ccc2OCCS(C)(=O)=O)no1	48.1
COCCN(C)C(C)c1cccc(S(N)(=O)=O)c1 (centres undefined)	-29.8
CCN(CC)Cc1ccc(C(=O)N2CCCC2Cn2cccn2)cc1 (centres undefined)	56.85
COCCN1C(=O)CO[C@H]2CN(CCCc3ccccc3)C[C@H]21	51.9
COCc1nc(N(C)C)ncc1C(=O)Nc1ccc(Cl)cc1	-18.8
CN(C)C(=O)C1CCc2nnc(CNC(=O)c3ccc(Cl)cc3Cl)n21 (centres undefined)	27.5
CCn1nnc2c1CCN(S(C)(=O)=O)C2COCc1ccccc1 (centres undefined)	-3.51
CC(O)CNC(=O)Nc1ccc(Br)cc1Br (centres undefined)	29.1
Cc1nc(C(=O)N2CCCC(c3cc(C(F)(F)F)[nH]n3)C2)c[nH]1 (centres undefined)	33.8
CNC(=O)CN1CC[C@H]2CN(C(=O)c3ccoc3)C[C@H]2C1	15.4
Cc1ccc2c(c1)OC1(NC2=O)C(=O)N(C)c2ccccc21 (centres undefined)	31.6
CC(C)=CCCC(C)CN1CCC(n2cc(C(=O)NCCO)nn2)CC1 (centres undefined)	60.9
CO[C@H]1CN(C(C)C)C[C@@H]1NC(=O)Nc1ccc(C(F)(F)F)cc1	40.3
CCN(C)C(=O)c1ccnn1-c1ccc2ccccn12	51.2
COC(=O)CNc1ccc(-c2nc(Cc3ccc(OC)cc3)no2)cn1	26.6

SMILES	INHIBITION [%]
COc1cccc2c1OCC(CNc1ccc(C)nn1)C2 (centres undefined)	42.7
Cc1noc(C)c1CN1CCN(CC2CC2)c2ncccc2C1	47.2
Cc1cc2c(=O)n(CCSc3ncn[nH]3)cnc2s1	29.4
CC(C)CNC(=O)c1ccc2c(c1)nc1n2CCN(Cc2ccco2)C1	18.4
CCc1ccc(C(O)CN2CCN(c3cccc(OC)c3)CC2)cc1 (centres undefined)	54
O=C(NCC1(O)CCOCC1)c1ccc(F)cc1	54.8
CCOC(=O)c1ccc(NC(=O)c2c(O)nc3c(c2O)CCCC3)cc1	27.5
CCc1nc(CNCCn2cc(C)cn2)no1	0.914
COCC(=O)N1Cc2c(-c3cccc(C)c3)nc(N)nc2C1C (centres undefined)	-24.1
C=C(C)CN1CCC(NC(=O)Nc2cc(C(N)=O)ccc2OC)CC1	32.5
CCN(Cc1noc(C(C)(C)C)n1)Cc1ccc(C#N)cc1F	28
CC(C)n1ccnc1C1CCCN(c2cc(C(=O)NC3CC3)ccn2)C1 (centres undefined)	31.2
CC(c1cccc(S(N)(=O)=O)c1)N(C)CCc1ccccc1 (centres undefined)	33.6
O=C(c1cc(=O)n(-c2ccccc2)[nH]1)N1CCOC(C(F)(F)F)C1 (centres undefined)	63.6
CCc1nnc2n1CCN(C(=O)c1cc(Cl)c[nH]1)C2	24.39
CN1CCCC1c1ccnc(-c2ccccc2)n1 (centres undefined)	-24.4
COc1ccc(CN2CC[C@H]3[C@H](CO[C@H]3CNC(=O)N(C)C)C2)cc1	4.61
CCN(CC)c1ccc(CNC(=O)N2CCC(C#N)CC2)cc1	2.91
CC(C)CN1CCc2c(CN(C)Cc3ccco3)cncc2C1	-15.2
O=C(CCn1nc(C(=O)Nc2ccccc2)ccc1=O)Nc1nccs1	13.1
CC(C)N(CCO)C(=O)c1cc(COc2ccc3c(c2)CCCC3)on1	-15.6
CCCNC(=O)c1sccc1N(C)S(=O)(=O)c1ccc(Cl)cc1	23.7
CS(=O)(=O)N1C[C@H]2CCCN(Cc3cccs3)[C@H]2C1	24.6
